Several values for one entry are separate records, joined by “and”; a condition that tells them apart may be missing. Equal entries are not always repeated. Activity calls are given as the source filed them. How the source made its calls: active means hit-call score of the fitted dose curve at least 0.9, where 1 is the maximum; inactive means score below 0.9.
Experiment: BSK_LPS_SRB: Viability Assessment in the BioMAP Diversity Plus: LPS Assay (AID 2283079);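 further: fitted in both directions against DMSO so loss or gain of signal counts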
Conditions: primary human HUVEC with PBMC
Description: BSK_LPS is a cell-based, multiplexed-readout assay that uses umbilical vein endothelium and peripheral blood mononuclear cells, a human vascular primary cell co-culture, with measurements taken at 24 hours after chemical dosing in a 96-well plate.BSK_LPS_SRB is an assay component measured in the BSK_LPS assay. It measures 0.1% sulforhodamine related to cell death using Sulforhodamine staining technology.Data from the assay component BSK_LPS_SRB was analyzed into 1 assay endpoint. This assay endpoint, BSK_LPS_SRB, was analyzed with bidirectional fitting relative to DMSO as the negative control and baseline of activity. Using a type of viability reporter, gain or loss-of-signal activity can be used to understand changes in the signaling. Furthermore, this assay endpoint can be referred to as a primary readout, because this assay has produced multiple assay endpoints where this one serves a signaling function. To generalize the intended target to other relatable targets, this assay endpoint is annotated to the cell morphology intended target family, where the subfamily is cell conformation.
The levels of cell surface (or secreted, indicated by the prefix "s") biomarker endpoints were measured by ELISA. Overt cytotoxicity to cells in confluent adherent cultures (all systems other than the BT system) was assessed by measuring total protein levels using sulforhodamine B (SRB) staining in parallel cultures at the time of biomarker measurements, indicated as SRB endpoints. For proliferation assays for adherent cell types, individual cell types are cultured at sub-confluence and relative cell numbers quantified by SRB staining at time points optimized for each system (48 h: 3C and CASM3C systems; 72 h: BT and HDF3CGF systems; 96 h: SAg system). SRB was performed by staining cells with 0.1% SRB after fixation with 10% TCA and reading wells at 560 nm.Viability and proliferation of PBMC (T cells) was quantified by Alamar Blue reduction for the SAg and BT systems. For PBMC viability (referred to as PBMC Cytotoxicity within the assay endpoint names), cells were plated (75,000/well in a 96-well plate) and then chemical samples added for 1 h before addition of activators, SEB and TSST-1 (20 ng/mL final concentration each). Cells were incubated for 90 h. Then, Alamar Blue (20 uL/well) (Invitrogen, Cat DAL1100) was added for 6 h, and the plates were read with a fluorescence microplate reader at 546/580 nm (excitation/emission). For PBMC proliferation, cells were plated and activated as above but incubated for only 16 h prior to addition of Alamar Blue. Plates were read after 6 h.

| Structure (SMILES) | outcome | AC50 |
| --- | --- | --- |
| [Cd+2].[Cl-].[Cl-] | inactive | – |
| O=P1(NCCCl)OCCCN1CCCl (stereo not drawn) | inactive | – |
| CCc1cc(C)cc(CC)c1-c1c(OC(=O)C(C)(C)C)n2n(c1=O)CCOCC2 | inactive | – |
| COC(C)(C)CCC[C@H](C)C/C=C/C(C)=C/C(=O)OC(C)C | – | 29.5 µM (active) |
| CC(C)(C)C(=O)CCl | inactive | – |
| CCCCCCCCCCCC#N | inactive | – |
| O=[N+]([O-])O | inactive | – |
| O=[N+]([O-])C=Cc1ccccc1 | – | 11 µM (active) |
| O=S(=O)(c1ccccc1)c1ccccc1 | inactive | – |
| O=C1C(Cl)=C(Cl)C(=O)C(Cl)=C1Cl | – | 32.2 µM (active) |
| CC(C)CCCCCCCOP(=O)(Oc1ccccc1)Oc1ccccc1 | – | 23.7 µM (active) |
| CC1(C)[C@H](C(=O)O[C@H](C#N)c2cccc(Oc3ccccc3)c2)[C@@H]1C=C(Br)Br | inactive | – |
| CC(=O)/C=C/c1ccccc1 | inactive | – |
| CCC(C)c1cc([N+](=O)[O-])cc([N+](=O)[O-])c1OC(=O)C=C(C)C (stereo not drawn) | – | 13.3 µM (active) |
| N#CCCCCC#N | inactive | – |
| C=CCN(CC=C)C(=O)C(Cl)Cl | inactive | – |
| CC(C)(c1cc(Cl)c(O)c(Cl)c1)c1cc(Cl)c(O)c(Cl)c1 | – | 31.7 µM (active) |
| c1ccc(Nc2ccc3ccccc3c2)cc1 | inactive | – |
| COCC(=O)N(c1c(C)cccc1C)N1CCOC1=O | inactive | – |

| Structure (SMILES) | outcome | AC50 |
| --- | --- | --- |
| O=c1c2ccccc2c(=O)c2c1cc(Cl)c1[nH]c3c([nH]c12)c(Cl)cc1c(=O)c2ccccc2c(=O)c13 | inactive | – |
| O=C1C=CC(=O)C=C1 | inactive | – |
| O=c1[nH]c(Cl)c(Cl)cc1Cl | inactive | – |
| Clc1ccc(-c2ccccc2)cc1 | inactive | – |
| CNC(=O)Oc1cc(C)c(SC)c(C)c1 | inactive | – |
| CC(C)(C)C(O)C(Oc1ccc(-c2ccccc2)cc1)n1cncn1 (stereo not drawn) | inactive | – |
| O=[N+]([O-])c1ccc(Cl)cc1 | inactive | – |
| Cc1ccc(OP(=O)(Oc2ccc(C)cc2)Oc2ccc(C)cc2)cc1 (tested in a mixture with another compound) | – | 20 µM (active) |
| CCCC[N+](CCCC)(CCCC)CCCC | inactive | – |
| Oc1cc(Cl)ccc1Cl | inactive | – |
| Nc1ccc(-c2ccc(N)c(N)c2)cc1N | inactive | – |
| CC(C)COP(=O)(OCC(C)C)OCC(C)C | inactive | – |
| COc1ccc(CO)cc1 | inactive | – |
| C=CC(=O)OCC(CC)CCCC (stereo not drawn) | inactive | – |
| Oc1ccc(C2(c3ccc(O)cc3)c3ccccc3-c3ccccc32)cc1 | – | 13.7 µM (active) and 14.4 µM (active) |
| CCCOC(=O)c1ccccc1C(=O)OCCC | inactive | – |
| CC(C)CCCCCCCOC(=O)c1ccccc1C(=O)OCCCCCCCC(C)C | inactive | – |
| O=C(CCl)c1ccccc1 | – | 15.2 µM (active) |
| O=C(O)CCCc1ccc(N(CCCl)CCCl)cc1 | – | 20 µM (active) |

— PubChem BioAssay (EPA / NIEHS)
